High-throughput results as filed in PubChem.
AmpC inh no detg: AmpC beta-lactamase inhibition without detergent; P00811; hit rate 0.52% among 330,000; AmpC nitrocefin hydrolysis, absorbance 480 nm, 0.0001% Triton; AID 485341; Potency, µM (doses to about 57.1 µM), for the others: at the highest dose activity change, negative = inhibition, hits mostly inhibitors;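 note: plate controls were no compound for no effect and no enzyme for full effect; nearly all actives have a fitted effect of over 20% in size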
Target sequence (P00811 whole entry, looked up): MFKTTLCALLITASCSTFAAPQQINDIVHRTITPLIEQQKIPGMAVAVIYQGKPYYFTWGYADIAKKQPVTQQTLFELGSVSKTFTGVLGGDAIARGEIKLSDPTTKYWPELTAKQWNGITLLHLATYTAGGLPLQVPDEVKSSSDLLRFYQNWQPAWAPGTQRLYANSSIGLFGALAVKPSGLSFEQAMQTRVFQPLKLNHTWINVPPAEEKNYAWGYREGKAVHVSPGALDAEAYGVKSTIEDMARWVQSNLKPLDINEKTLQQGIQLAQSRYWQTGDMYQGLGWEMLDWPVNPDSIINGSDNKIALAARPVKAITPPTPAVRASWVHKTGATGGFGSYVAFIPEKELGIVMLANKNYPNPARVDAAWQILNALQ
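AmpC (5.3 nM in the dispensed reagent) in 20 mM phosphate pH 7.0 with 0.01% (detergent screen) or 0.0001% Triton X-100 was preincubated with compounds for 15 min at room temperature. Nitrocefin was then added from an 800 uM solution, and hydrolysis was followed at 480 nm.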
AMA1 RON2 block: disrupts binding of P. falciparum AMA1 to RON2; AlphaScreen AMA1-biotinylated RON2 peptide binding; Potency, µM (titrated, usually from 58.2 µM), for inactives: at the highest dose activity change, negative = inhibition, hits mostly inhibitors; AID 720542; hit rate 0.2% among 360,000;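 note: 0% = vehicle wells and -100% = peptide control; nearly all actives have a fitted effect of over 45% in size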
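AMA1 (3D7) with his tag at 25 nM final met compounds first, then biotinylated RON2 peptide at 25 nM; detection used donor plus acceptor beads, 10 µg/mL apiece, read by AlphaScreen after 30 min at room temperature.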
FMDV antiviral: blocks foot and mouth disease virus; FMDV antiviral cell-based qHTS; hit rate 1.2% among 410,000; Potency, µM (highest dose often 57.9 µM), without a hit: top-dose activity change, negative = inhibition, actives largely listed as inhibitors; AID 1159524; calls by dose curve; tested in HEK293T cells; note: read-out not given here; nearly all actives have a fitted effect of over 45% in size
Sm TGR inh: S. mansoni TGR enzyme inhibition | Q962Y6 | purified TGR, DTNB reduction, TNB absorbance 405 nm | Potency, µM (doses to about 114 µM), for the others: at the top dose activity change, negative = inhibition, actives largely listed as inhibitors | hit rate 3% among 360,000; note: nearly all actives have a fitted effect of over 60% in size
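Kinetic colorimetric format: TGR-catalysed, NADPH-driven DTNB reduction monitored via TNB absorbance. Enzyme dispensed at 20 nM; compound exposure 15 min at room temperature before reaction start.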
AmpC inh detg: AmpC beta-lactamase inhibition with detergent present; P00811; AmpC hydrolysis of nitrocefin, absorbance 480 nm, 0.01% Triton; Potency, µM (titrated, usually from 114 µM), inactives show at the top dose activity change, negative = inhibition, usual class: inhibitors; hit rate 0.041% among 370,000; AID 485294;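 note: 0% = no-compound wells and -100% = no-enzyme wells; nearly all actives have a fitted effect of over 25% in size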
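AmpC (5.3 nM in the dispensed reagent) in 20 mM phosphate pH 7.0 with 0.01% (detergent screen) or 0.0001% Triton X-100 was preincubated with compounds for 15 min at room temperature. Nitrocefin was then added from an 800 uM solution, and hydrolysis was followed at 480 nm.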
Starred values were filed as active, the others as inactive; ? = inconclusive; . = not tested or not shown; [ ] = dose if it differs, or a comment. Compounds with a hit are over-represented: about 4.1% of the library has one in this group of screens. Unless noted, calls come from the whole dose curve; as a rule, active = well fitted curve in the direction sought with a large enough effect; inconclusive = small, poorly fitted or top-dose-only effect, or another doubt; inactive = no such curve, though single readings can be large; an effect the other way counts as inactive or inconclusive. Unless noted, % is set by controls: 0 for no effect and ±100 for the full control effect; potency is the fitted concentration of half-maximal effect.

SMILES	AmpC inh no detg	AMA1 RON2 block	FMDV antiviral	Sm TGR inh	AmpC inh detg
CN(C)c1cc2c(c(N(C)C)c1)C(=O)c1ccccc1C2=O	24.3%	17.8µM*	6.0%	7.2%	0.2%
O=CN/C=C/c1cc(O)ccc1O	-35.4%	?	-23.2%	6.31µM*	4.4%
CCOC(=O)c1ccc(N2C(=O)C=CC2=O)cc1	-27.4%	1.2%	0.0%	0.501µM*	1.3%
CCN(CC)c1ccc(NC(=O)COCc2cc(-c3ccc4c(c3)OCO4)on2)c(C)c1	.	.	-17.0%	2.5%	-4.1%
COc1ccc(-n2nc3c(c2NC(=O)c2ccc(Br)o2)CS(=O)(=O)C3)cc1	-28.2%	7.8%	-15.8%	35.5µM*	-12.8%
COc1ccc2c3c(cccc13)C(=O)N(O)C2=O	-12.2%	-1.4%	-11.5%	5.9%	3.3%
COc1ccc(OC)c(CCNC(=O)c2cc3cccc4c3n2CC(C)S4)c1 (centres undefined)	.	.	-21.1%	5.8%	2.1%
O=C(Nc1ccccc1N1CCCC1)c1ccc(Br)o1	-19.6%	-15.5%	24.3%	-27.5%	0.7%
CCCN(CCC)C(=O)Cn1c(=O)n(CCCCCC(=O)NCc2ccc3c(c2)OCO3)c(=O)c2sccc21	.	.	-10.6%	-2.8%	21.5%
CCc1nc2ccc(C(=O)Nc3ccc(OC)c(OC)c3)cn2c1N(C)Cc1nccs1	.	-6.1%	-11.8%	.	.
Cc1ccccc1-c1noc(-c2cc(C(C)C)[nH]n2)n1	.	.	29.7%	6.5%	4.2%
Cc1[nH]n(-c2ccccc2)c(=O)c1N=Nc1ccc2c(c1)OCCO2	-20.7%	-14.5%	69.3%	1.1%	2.8%
CN(C)c1ccc(-c2nc(-c3cccs3)c(-c3cccs3)[nH]2)cc1	.	.	-22.2%	-4.8%	?
O=C(c1cc2cc(Cl)ccc2[nH]1)N1CCN(c2ccccc2F)CC1	-37.0%	-1.7%	27.6%	-18.4%	?
COc1ccc(NC(=O)c2ccc(-n3c(C)ccc3C)cc2)c(OC)c1	-23.6%	0.8%	-21.1%	28.2µM*	-7.7%
CCc1ccc(Nc2nc3c(S(=O)(=O)c4ccc(C)cc4)nnn3c3ccsc23)cc1	.	.	-16.9%	-0.6%	1.6%
N#Cc1ccc(C(=O)CN2CCN(c3ccccc3)CC2)cc1	-14.6%	-24.7%	-2.6%	7.08µM*	2.5%
O=C(NCc1ccco1)c1ccc(-c2cccc(Cl)c2)o1	-12.7%	-6.4%	71.3%	31.6µM*	4.7%
CCC1=NN2C(=N)/C(=C/c3ccc(OS(=O)(=O)c4ccccc4)cc3)C(=O)N=C2S1	28.2µM*	123.0%	-13.1%	-3.6%	-8.8%
COc1ccc(-c2nc(S(=O)(=O)c3ccc(Cl)cc3)c(N3CCCCCC3)o2)cc1	.	.	14.3%	22.4µM*	0.6%
COC(=O)C1=C(C)NC(=O)/C1=C\c1cc(C)n(-c2ccccc2)c1C	-23.2%	-22.3%	14.9%	28.2µM*	5.9%
Cc1nn2c(=O)cc(COC(=O)c3ccc(NC(=O)C4CCCCC4)cc3)nc2s1	.	.	11.2µM*	-2.5%	-6.7%
Cc1ccc(C)c(N2CCN(C(=O)c3cnn(-c4ccccc4Cl)c3C3CCN(C(=O)OC(C)(C)C)CC3)CC2)c1	.	.	?	0.9%	7.6%
S=C(Nc1ccc(Oc2ccccc2)cc1)Nc1cccnc1	-39.0%	71.3%	-4.8%	?	?
O=C(Nc1ccc(F)cc1)c1ccc(-n2cncn2)c([N+](=O)[O-])c1	0.5%	2.7%	?	-12.6%	-2.4%
SMILES	AmpC inh no detg	AMA1 RON2 block	FMDV antiviral	Sm TGR inh	AmpC inh detg
Cn1c(C(=O)N2CCOCC2)cc2c(=O)n3ccccc3nc21	34.0%	6.2%	7.3%	-24.7%	4.9%
CCCc1ccc(OC(C)c2nc(-c3ccc(-n4cccc4)cc3)no2)cc1 (centres undefined)	.	.	?	8.6%	2.2%
CN(C)CCNS(=O)(=O)c1ccc(N2CCN(c3ccc(F)cc3)CC2)c([N+](=O)[O-])c1	143.2%	-22.5%	?	1.3%	-15.7%
O=C(C1CCC(CNS(=O)(=O)c2cccs2)CC1)N1CCN(c2ccc(Cl)cc2)CC1 (centres undefined)	11.9%	-1.7%	31.6µM*	3.0%	-0.1%
COc1cc2c(cc1OC)C(C)N(C(C)=O)CC2 (centres undefined)	-16.2%	8.4%	.	-26.6%	-13.6%
Cc1ccc(S(=O)(=O)NCCOC(=O)Nc2sc(=S)n(C)c2C)cc1	-33.9%	5.6%	.	11.2µM*	-6.0%
CC(C)(C)NC(=O)C(c1ccncc1)N(C(=O)Cn1nnc(-c2cccs2)n1)C1CCCCC1 (centres undefined)	74.9%	-12.3%	47.6%	-19.8%	-1.9%
Cc1ccc(-c2ccc(=O)n(CC(=O)NCCc3ccc(Cl)cc3)n2)cc1	.	.	-1.3%	-2.7%	2.8%
CC(C)(C)c1ccc(CN(Cc2ccco2)c2cnc(S(C)(=O)=O)nc2C(=O)Nc2ccc(F)cc2)cc1	.	.	-9.4%	-4.7%	19.1%
CC(C)SC1=NC(C)(C)C=C(/C=C/c2c(Cl)cccc2Cl)N1	-22.3%	-2.0%	?	20µM*	2.0%
COc1ccc(C2CC23N=C(c2ccccc2)OC3=O)cc1 (centres undefined)	-20.8%	-4.1%[2.32 µM]	22.4µM*	22.4µM*	?
O=C1CN(C(=O)COc2ccccc2)C(c2ccc(F)cc2)c2cc(Br)ccc2N1 (centres undefined)	.	.	-18.8%	0.1%	?
CCOCCCn1c(SCC(=O)Nc2ccc(F)cc2)nc2c(sc3ccccc32)c1=O	.	.	-11.6%	-7.1%	1.4%
Cc1oc2cc(Br)c(O)c(Br)c2c1-c1ccccc1	-37.5%	-7.2%	26.4%	10µM*	-13.6%
O=C(Nc1cccc(S(=O)(=O)N2CCOCC2)c1)c1ccc(Cl)c([N+](=O)[O-])c1	-23.5%[11.4 µM]	-11.5%	39.8µM*	6.4%	3.6%
Nc1c(C(=O)N/N=C/c2ccc(Cl)cc2)cnn1-c1ccccc1	-29.9%	11.1%	16.0%	9.7%	1.8%
Cc1ccc(Sc2ccc(N3CCC(C(=O)Nc4ccc(C)c(F)c4)CC3)nn2)cc1	.	.	10.3%	2.7%	11.0%
O=C(COC(=O)Cn1nnc(-c2ccccc2)n1)Nc1cc(F)ccc1F	-25.3%	-3.1%	-22.9%	.	.
CC(=O)Nc1cccc(C(=O)/C=C/c2ccco2)c1	-8.9%	-11.6%	29.1%	28.2µM*	3.8%
COc1ccccc1N1CCN(CC(=O)c2ccc(F)cc2)CC1	-6.0%	-40.8%	36.8%	22.4µM*	-10.9%
Cc1ccnc(SC2CC(=O)N(c3ccc(C(C)C)cc3)C2=O)n1 (centres undefined)	22.8%	-2.3%	-20.3%	?	1.3%
O=S(=O)(c1cnc(Cl)c(Cl)c1)N1CCc2ccccc21	-25.1%	24.0%	?	3.98µM*	11.2%
COc1ccc(N2C(=O)/C(=C/c3ccc(C)o3)C(=O)NC2=S)c(OC)c1	-34.2%	-10.9%	20µM*	1.26µM*	-13.6%
